The values below come from PubChem BioAssay.

Several values for one entry are separate records, joined by “and”; a condition that tells them apart may be missing. Equal values may be shown once. The list shows a part of the results. Records with an inconclusive call do not appear. Activity calls are given as the source filed them.

Test [1] is described as follows: inhibitors of TNFa-induced NFkB p65 translocation, primary screen, imaging, HUVEC, MLSMR starter and 10KST1 sets (AID 438;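 active = inhibition above 20% together with a positive visual image hit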;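 note: compound added about 3h40 before a 20 min TNFalpha stimulation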;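 for inhibition: signal is the nuclear over cytoplasmic p65 intensity ratio per well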). As to conditions: HUVEC TNFa-induced p65 nuclear translocation; cell count: measured here: nuclei count (cytotoxicity indicator), at 2.08 µM unless noted; inhibition: at 2 µM, stronger effect = higher value unless noted.
Test [2] can be described thus: reduction of polyQ htt aggregates in cells – imaging, exon1htt(103Q)mCFP cells, high-content imaging, primary screen (AID 483;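 active = visual image review flags a hit and inhibition of aggregation exceeds 20%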;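 note: compound exposure lasted 3 days before fixation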;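 for nuclei count: percent of the per-plate median nuclei count of sample wells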). As to conditions: exon1htt(103Q)mCFP cell line, aggregate imaging, at 2 µM; inhibition of aggregation: stronger effect = higher value; nuclei count: measured here: cell count, toxicity.
Test [3] is described as follows: endothelial E-selectin expression blockers – imaging, HUVEC, immunofluorescence, MLSMR starter and 10KST1 sets, primary screen (AID 487;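 active = visually confirmed hit in the image check and inhibition above 20%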;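 for inhibition: signal is fraction of cell area covered by stained E-selectin grains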;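 for nuclei count: 100% = median nuclei count of all wells on the same plate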). To be noted: HUVEC TNFalpha-induced E-selectin immunofluorescence imaging, at 2 µM; inhibition: stronger effect = higher value; nuclei count: measured here: cell number, toxicity.
The nature of test [4]: Primary imaging screen for DUSP6 inhibitors that restore phospho-Erk in transfected HeLa cells, chemical complementation (AID 609;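 active = compounds giving at least 50% inhibition in the cell-based MKP-3 phosphatase rescue imaging test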;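 for inhibition: phospho-Erk level distribution per well compared with pooled transfected vehicle control wells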). To be noted: HeLa MKP-3 transfected, phospho-Erk imaging KS statistic, at 10 µM.
The target in test [5] is Dual specificity protein phosphatase 6 (Homo sapiens) (UniProt Q16828). The test is described as above. To be noted: HeLa MKP-3 transfected, phospho-Erk imaging KS statistic, at 10 µM, stronger effect = higher value.
Chain of Dual specificity protein phosphatase 6 (Homo sapiens) (Q16828 whole entry, looked up): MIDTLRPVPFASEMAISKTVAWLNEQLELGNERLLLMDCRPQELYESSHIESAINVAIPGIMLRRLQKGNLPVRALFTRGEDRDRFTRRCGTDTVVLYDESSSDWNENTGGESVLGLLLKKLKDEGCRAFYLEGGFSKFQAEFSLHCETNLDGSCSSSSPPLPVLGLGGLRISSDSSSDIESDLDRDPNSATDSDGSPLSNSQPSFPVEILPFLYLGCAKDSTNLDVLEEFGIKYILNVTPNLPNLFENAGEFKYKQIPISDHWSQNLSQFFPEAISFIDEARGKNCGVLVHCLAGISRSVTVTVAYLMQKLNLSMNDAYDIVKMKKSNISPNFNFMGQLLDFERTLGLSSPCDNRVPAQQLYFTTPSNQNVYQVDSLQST
The target of test [6] is Voltage-gated potassium channel subunit beta-2 (Rattus norvegicus) (UniProt P62483). Briefly: inhibitors of rat Kvbeta2 reductase activity – biochemical, NADPH fluorescence, primary screen (AID 622;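 active = fluorescence slope higher than the sample average by over 3 SD, cut at about -0.22 in these data, passing the limit was not always enough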;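 note: slope of raw intensity against log time taken from 70 to 1610 s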). To be noted: recombinant KvBeta, 4-cyanobenzaldehyde reduction, at 10 µM, stronger effect = higher value.
Chain of Voltage-gated potassium channel subunit beta-2 (Rattus norvegicus) (P62483 whole entry, looked up): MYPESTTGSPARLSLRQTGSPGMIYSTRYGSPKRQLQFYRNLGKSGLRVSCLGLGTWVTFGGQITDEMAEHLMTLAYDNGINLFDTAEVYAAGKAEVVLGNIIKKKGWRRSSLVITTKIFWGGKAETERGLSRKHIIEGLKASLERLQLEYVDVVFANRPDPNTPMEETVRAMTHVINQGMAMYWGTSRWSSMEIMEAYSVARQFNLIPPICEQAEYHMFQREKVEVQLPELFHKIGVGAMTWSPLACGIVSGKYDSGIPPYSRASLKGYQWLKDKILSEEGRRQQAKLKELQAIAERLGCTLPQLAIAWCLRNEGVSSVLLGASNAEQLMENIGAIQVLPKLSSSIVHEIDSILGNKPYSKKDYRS
Test [7] has the same target. Briefly: enhancers of rat Kvbeta2 NADPH turnover – biochemical, NADPH fluorescence, primary screen (AID 623;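 active = NADPH fluorescence slope more negative than the mean of all samples by about 3 SD, 99.7% confidence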;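 note: fluorescence intensity change per second fitted from 20 to 320 s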). To be noted: Recombinant KvBeta, NADPH fluorescence decrease slope, 10 min; at 10 µM; stronger effect = lower value.
Test [8] addresses Alpha-2C adrenergic receptor (Homo sapiens) (UniProt P18825). Put plainly: compounds altering alpha2C-coupled GIRK flux – cell-based, HEK293 alpha2C/GIRK1/2, thallium flux, primary screen (AID 624;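 active = fluorescence slope after compound addition differing from the mean of all screened samples at 99.7% confidence, in either direction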;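 note: slope of fluorescence ratio to pre-addition baseline per second over 15 to 24 s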). As to conditions: thallium flux BTC fluorescence, at 10 µM, actives lie on both sides.
Test [9] can be described thus: inhibitors of larval lipid processing in zebrafish, primary screen, whole organism, PED6 fluorescence, gall bladder and intestine (AID 686;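 active = a full or partial loss of lipid-probe fluorescence in the fish gall bladder, intestine or both, judged by eye; inactive = no fluorescence loss, or compound toxic to the fish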;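 note: larvae 5 to 7 days old with five fish per well; signal comes from phospholipase A2 cleavage of quenched PED6 carried via bile; overnight exposure to compound and PED6 before scoring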). As to conditions: Zebrafish larvae PED6 lipid processing, fluorescence scoring.
The nature of test [10]: loss of swimming-algae plug formation – whole organism, Chlamydomonas reinhardtii, WT vs cilia-less mutant, absorbance, 96-well, primary screen (AID 463189).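 Note: 0% = wild type cc124 cells in DMSO and 100% = ciliumless bld1 mutant cells.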 As to conditions: Chlamydomonas reinhardtii gravitaxis, OD600 absorbance, 2 days; at 10 µM; stronger effect = higher value.
A short description of test [11]: blockers of RIG-like receptor reporter activation – cell-based, Sendai virus stimulus, luciferase, 10K MLSCN set, TLR/RLR signaling modifier project, primary screen (AID 602276;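 active = inhibition at or above 50% at 10 µM; inactive = inhibition below 50%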;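 note: firefly luciferase from ISG56 promoter only with Renilla not read in this screen; 0% = Sendai virus plus DMSO and 100% = medium plus DMSO without virus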). As to conditions: HEK293 RL24 IRF3 luciferase reporter, at 10 µM, stronger effect = higher value.
The nature of test [12]: TLR3 IRF3 reporter activation blockers – cell-based, poly I:C stimulus, luciferase, 10K MLSCN set, primary screen (AID 602277;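 active = inhibition of the reporter signal at or above 50%; inactive = inhibition below 50%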). As to conditions: HEK293-TLR3 RL24 IRF3 luciferase reporter, at 10 µM, stronger effect = higher value. On the technique in general: In a reporter assay the amount or activity of a reporter protein is the signal.
Test [13] concerns the target Muscarinic acetylcholine receptor M4 (Homo sapiens) (UniProt P08173). Put plainly: M4-linked GIRK flux change, two-sided – cell-based, HEK293 M4/GIRK, thallium flux, BTC-AM, M4 allosteric agonist project, primary screen (AID 625;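 active = fluorescence slope after compound addition differing from the mean of all tested samples at 99.7% confidence, mostly higher but some lower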;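 note: thallium influx through GIRK channels coupled to M4 in HEK293 cells with BTC-AM dye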). To be noted: at 10 µM, actives lie on both sides.
The target in test [14] is Solute carrier family 12 member 5 (Homo sapiens) (UniProt Q9H2X9). Briefly: retest of KCC2 transport modulators without sodium – cell-based, HEK293 KCC2, thallium flux, secondary assay, confirmation (AID 1713;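 active = thallium flux slope above the same plate's solvent-only control mean plus 3 SD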). As to conditions: FluoZin2 fluorescence, at 10 µM, stronger effect = higher value.
Chain of Solute carrier family 12 member 5 (Homo sapiens) (Q9H2X9 whole entry, looked up): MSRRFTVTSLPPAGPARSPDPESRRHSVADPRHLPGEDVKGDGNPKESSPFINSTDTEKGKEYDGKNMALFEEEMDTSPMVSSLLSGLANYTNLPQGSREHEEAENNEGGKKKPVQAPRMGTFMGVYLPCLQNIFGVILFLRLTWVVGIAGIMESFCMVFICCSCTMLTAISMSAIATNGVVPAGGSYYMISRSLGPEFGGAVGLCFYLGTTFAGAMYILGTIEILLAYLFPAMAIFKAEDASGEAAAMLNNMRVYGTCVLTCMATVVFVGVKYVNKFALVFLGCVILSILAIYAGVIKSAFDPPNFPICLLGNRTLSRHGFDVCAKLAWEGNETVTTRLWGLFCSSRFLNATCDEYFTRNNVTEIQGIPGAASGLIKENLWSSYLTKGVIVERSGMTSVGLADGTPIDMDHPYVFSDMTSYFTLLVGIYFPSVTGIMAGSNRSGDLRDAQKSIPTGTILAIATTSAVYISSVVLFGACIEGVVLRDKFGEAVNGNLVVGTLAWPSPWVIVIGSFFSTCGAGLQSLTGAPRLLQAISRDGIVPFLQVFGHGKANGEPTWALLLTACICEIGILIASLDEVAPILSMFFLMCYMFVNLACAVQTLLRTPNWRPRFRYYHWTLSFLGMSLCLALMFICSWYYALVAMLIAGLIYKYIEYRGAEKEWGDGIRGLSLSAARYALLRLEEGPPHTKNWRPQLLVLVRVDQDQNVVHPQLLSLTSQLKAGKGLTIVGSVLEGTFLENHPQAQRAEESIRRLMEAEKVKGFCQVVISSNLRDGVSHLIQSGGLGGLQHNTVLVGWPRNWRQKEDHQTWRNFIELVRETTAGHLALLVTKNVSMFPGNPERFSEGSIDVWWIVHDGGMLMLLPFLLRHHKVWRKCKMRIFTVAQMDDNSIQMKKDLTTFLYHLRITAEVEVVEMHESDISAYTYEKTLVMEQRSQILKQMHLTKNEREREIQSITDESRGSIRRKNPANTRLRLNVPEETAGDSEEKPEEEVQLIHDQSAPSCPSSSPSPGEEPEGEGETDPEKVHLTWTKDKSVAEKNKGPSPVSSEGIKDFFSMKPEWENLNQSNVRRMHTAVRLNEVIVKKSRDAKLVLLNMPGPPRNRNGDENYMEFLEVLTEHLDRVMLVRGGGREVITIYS
The next test in a line: PubChem AID 1714.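 Note: raw slope of fluorescence over initial fluorescence between 10 and 20 s after thallium.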 As to conditions: HEK293-KCC2 + bumetanide/ouabain, thallium flux FluoZin2; at 10 µM; stronger effect = higher value.
The target in test [15] is Solute carrier family 12 member 5 (Homo sapiens) (UniProt Q9H2X9). Briefly: retest of KCC2 transport modulation, ouabain-free – cell-based, HEK293 KCC2, thallium flux, FluoZin2, secondary assay 2, confirmation (AID 1715;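 active = thallium flux slope more than 3 SD above or below the plate's solvent-only control mean, mostly below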;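 note: raw slope with 0.1% DMSO as baseline and bumetanide as block control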). As to conditions: HEK293-KCC2, thallium flux FluoZin2 fluorescence; at 10 µM; actives lie on both sides.
A short description of test [16]: compound effects on native HEK Tl+ uptake – HEK cells, counterscreen 1, counter-screen for KCC2 modulator project, confirmation (AID 1716;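 active = thallium flux rate significantly above the same plate's solvent-only control wells, beyond their mean plus 3 SD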). As to conditions: HEK293 parental cells, thallium flux FluoZin2, ouabain; at 10 µM; baseline-ratio fluorescence slope, 10–20 s after thallium.
For test [17], the target named is Solute carrier family 12 member 5 (Homo sapiens) (UniProt Q9H2X9). Put plainly: modulation of KCC2 thallium flux in HEK cells – cell-based, ouabain, retest, confirmation (AID 1717;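 active = thallium flux slope beyond 3 SD from same-plate DMSO control mean in most replicates, usually higher, sometimes lower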;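 note: slope of initial-normalized fluorescence between seconds 10 and 20 after thallium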). As to conditions: HEK293-KCC2, thallium flux FluoZin2 fluorescence, at 10 µM, bidirectional: low = inhibitor, high = activator.
Test [18] is described as follows: native HEK Tl+ uptake effects, second counter-screen – HEK cells, counterscreen 2, counter-screen for KCC2 modulator project, confirmation (AID 1718;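 active = thallium flux slope above the same plate's solvent-control mean plus 3 SD in both duplicate wells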;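 note: run without ouabain in cells lacking the KCC2 cotransporter; slope of fluorescence scaled to its starting value between 10 and 20 s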). To be noted: HEK293 parental, thallium flux FluoZin-2 fluorescence slope; at 10 µM.
Where [19] appears, read: measured here: cell density z-score.
Setting [20] is: measured here: nuclear c-Myc green intensity z-score.
The mark [21] stands for this setting: measured here: nuclear pErk red intensity z-score, stronger effect = higher value.

One may read the inhibition as the drop in the measured response relative to a control, in per cent.

Chain of Alpha-2C adrenergic receptor (Homo sapiens) (P18825 whole entry, looked up): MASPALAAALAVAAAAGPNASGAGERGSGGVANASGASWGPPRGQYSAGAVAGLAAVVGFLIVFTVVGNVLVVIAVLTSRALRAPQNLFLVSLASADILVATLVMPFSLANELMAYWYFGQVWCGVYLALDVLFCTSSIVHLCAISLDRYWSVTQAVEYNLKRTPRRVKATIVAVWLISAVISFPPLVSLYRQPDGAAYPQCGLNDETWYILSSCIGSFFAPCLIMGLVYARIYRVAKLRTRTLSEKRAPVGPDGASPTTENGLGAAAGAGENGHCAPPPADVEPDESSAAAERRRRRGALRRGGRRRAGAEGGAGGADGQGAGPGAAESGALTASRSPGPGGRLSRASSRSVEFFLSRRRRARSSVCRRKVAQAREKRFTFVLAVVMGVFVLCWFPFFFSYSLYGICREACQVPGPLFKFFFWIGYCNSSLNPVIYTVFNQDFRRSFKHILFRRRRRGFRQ
Chain of Muscarinic acetylcholine receptor M4 (Homo sapiens) (P08173 whole entry, looked up): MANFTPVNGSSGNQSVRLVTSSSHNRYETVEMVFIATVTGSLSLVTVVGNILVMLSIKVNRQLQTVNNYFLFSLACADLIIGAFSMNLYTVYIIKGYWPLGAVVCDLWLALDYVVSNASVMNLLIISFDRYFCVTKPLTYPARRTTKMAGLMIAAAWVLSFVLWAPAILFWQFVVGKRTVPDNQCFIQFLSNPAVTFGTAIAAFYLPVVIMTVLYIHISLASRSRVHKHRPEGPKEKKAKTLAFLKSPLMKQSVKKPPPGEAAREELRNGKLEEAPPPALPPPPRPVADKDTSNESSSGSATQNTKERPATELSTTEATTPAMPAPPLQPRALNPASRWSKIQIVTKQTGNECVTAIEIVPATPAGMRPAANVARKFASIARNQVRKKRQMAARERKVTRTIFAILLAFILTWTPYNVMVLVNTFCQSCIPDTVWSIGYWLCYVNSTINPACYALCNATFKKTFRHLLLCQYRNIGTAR

In test [1], `c1ccc(Cn2ccnc2)cc1` came in with a cell count of 630. Moreover, the inhibition was 3.1% (inactive) in [1]; -120% (inactive) in test [3]; 8% (inactive) in test [5]; -7.16% (inactive) in test [10]; 20.5% (inactive) in [11]; 27.2% (inactive) in test [12]. Moreover, the inhibition of aggregation in test [2] is 16.2% (inactive). Besides, the nuclei count in [2] was 94.6%; in test [3], 130%. Further, the z-score in [4] (setting [19]) was 1.25; in test [4] (setting [20]), -0.35; in test [4] (setting [21]) it was 1.06. The fluorescence slope in [6] was -0.486 (inactive). In test [7], the NADPH fluorescence slope is 3.7e-06 (inactive). In addition, the slope in test [8] was 0.00411 (inactive). The call in test [9] was inactive.

For the compound `C[N+]1(C)[C@@H]2CC(OC(=O)[C@H](CO)c3ccccc3)C[C@H]1[C@@H]1O[C@@H]12` (stereo partly specified), in test [1], the cell count amounted to 542. Moreover, the inhibition is -16.3% (inactive) in test [1]; -56.7% (inactive) in test [3]; -0.493% (inactive) in test [5]; 9.4% (inactive) in test [10]; -2.08% (inactive) in test [11]; 22.3% (inactive) in test [12]. Moreover, the inhibition of aggregation in test [2] was 19% (inactive). Moreover, the values for the nuclei count in test [2] and in test [3] were 107% and 129%, respectively. Also, the figures for the z-score in test [4] (setting [19]), in [4] (setting [20]) and in [4] (setting [21]) were -0.698, -0.0087 and -0.0821, respectively. Also, the fluorescence slope in test [6] was -0.433 (inactive). In addition, the NADPH fluorescence slope in test [7] was 2.1e-05 (inactive). For the same compound, in test [8], the slope is 0.0054 (inactive). Also, in test [9], the compound was classed as inactive.

In test [1], `CC1=NOC2(C)Nc3ncnn3C(c3ccccc3)C12` (stereo unspecified) yielded a cell count of 604. Moreover, the inhibition is -11.4% (inactive) in test [1]; -129% (inactive) in test [3]; 1.98% (inactive) in test [5]; 2.9% (inactive) in test [10]; -5.02% (inactive) in test [11]; 6.14% (inactive) in test [12]. Moreover, the inhibition of aggregation in [2] is 21% (inactive). Also, the nuclei count in [2] came out at 85%; in [3], 145%. In addition, the z-score is 0.203 in test [4] (setting [19]), 0.546 in test [4] (setting [20]) and 1.46 in test [4] (setting [21]). Further, the fluorescence slope in test [6] is -0.454 (inactive); in test [13] it was 0.00509 (inactive). In addition, the NADPH fluorescence slope in test [7] was -5.1e-05 (inactive). Besides, in [8], the slope was 0.00521 (inactive). The call in test [9] was inactive.

`COc1ccc2[nH]cc(CCN(C)C)c2c1` yielded a cell count in test [1] of 560. Moreover, the inhibition in [1] was -3.3% (inactive); in [3], -34% (inactive); in test [5], 3.59% (inactive); in test [10], 12.8% (inactive) and -9.88% (inactive); in [11], 7.44% (inactive); in test [12] it was 13.2% (inactive). The inhibition of aggregation in test [2] is -16.8% (inactive). The nuclei count in test [2] amounted to 95.6%; in test [3] it was 102%. The z-score in test [4] (setting [19]) is -0.633; in test [4] (setting [20]), 0.535; in [4] (setting [21]), 0.345. The fluorescence slope in [6] is -0.516 (inactive). For the same compound, in test [7], the NADPH fluorescence slope is 1.6e-07 (inactive). Besides, the slope in test [8] was 0.00666 (inactive). The result in [9] was inactive.

Consider `COc1cc(-n2c(=S)[nH]c3ccc(C)cc3c2=O)c(Cl)cc1Cl`, for which the normalised thallium flux (F/F0 slope) in test [14] was 0.0155 (active). The normalized thallium flux in “PubChem AID 1714” is 0.0563 (active); in test [15], 0.0344 (inactive). In addition, the thallium flux rate (normalised fluorescence) in test [16] was 0.0674 (active). Further, in test [17], the raw Tl+ flux slope (below DMSO = inhibition, above = activation) was 0.0437 (active). Also, the thallium flux slope in test [18] is 0.0196 (active).

With `O=C(CSC1c2ccccc2-c2ccccc21)N/N=C/c1ccccc1`, the normalised thallium flux (F/F0 slope) in test [14] was 0.00922 (inactive). The normalized thallium flux in the test “PubChem AID 1714” is 0.00567 (inactive); in test [15], 0.0321 (inactive). Moreover, in [16], the thallium flux rate (normalised fluorescence) is 0.00741 (inactive). Further, the raw Tl+ flux slope (below DMSO = inhibition, above = activation) in test [17] was 0.02 (inactive). The thallium flux slope in test [18] is 0.0112 (active).
